Compound activity as filed in PubChem BioAssay.
Rango complex inh – qHTS Assay for Inhibitors of Rango (Ran-regulated importin-beta cargo) - Importin beta complex formation; Importin subunit beta-1 (Homo sapiens), Q14974; Rango CFP/YFP FRET sensor + importin beta, 45 min; Potency, µM (series often up to 92.2 µM), for the others: at the highest dose inhibition of complex formation; 0.031% of 340,000 active;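 note: 0% = DMSO wells and 100% = buffer wells lacking importin beta; nearly all actives have a fitted effect of over 15% in size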
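FRET biosensor (snurportin 1 IBB flanked by EYFP and cerulean), 50 nM, with compound 5 min, then 0.125 microM importin beta in PBS, 1 mM DTT, 0.02% Tween-20, 0.1% BSA. CFP/YFP ratio read after 45 min at room temperature; pre-read flags interference.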
S-ASM inh – Inhibitors of Secretory Acid Sphingomyelinase (S-ASM): qHTS. 0.006% of 340,000 active. placental ASM, HMU-PC fluorogenic substrate, 60 min. AID 504937, 2011. Potency, µM (doses to about 57.5 µM), inactives show at the highest dose activity change, negative = inhibition, usual class: inhibitors; active = well fitted inhibition curve with a large enough effect; inconclusive = small, poorly fitted or top-dose-only effect; inactive = no such curve, though single readings can be large or run the other way
Target sequence (P17405 47-631 limits assumed): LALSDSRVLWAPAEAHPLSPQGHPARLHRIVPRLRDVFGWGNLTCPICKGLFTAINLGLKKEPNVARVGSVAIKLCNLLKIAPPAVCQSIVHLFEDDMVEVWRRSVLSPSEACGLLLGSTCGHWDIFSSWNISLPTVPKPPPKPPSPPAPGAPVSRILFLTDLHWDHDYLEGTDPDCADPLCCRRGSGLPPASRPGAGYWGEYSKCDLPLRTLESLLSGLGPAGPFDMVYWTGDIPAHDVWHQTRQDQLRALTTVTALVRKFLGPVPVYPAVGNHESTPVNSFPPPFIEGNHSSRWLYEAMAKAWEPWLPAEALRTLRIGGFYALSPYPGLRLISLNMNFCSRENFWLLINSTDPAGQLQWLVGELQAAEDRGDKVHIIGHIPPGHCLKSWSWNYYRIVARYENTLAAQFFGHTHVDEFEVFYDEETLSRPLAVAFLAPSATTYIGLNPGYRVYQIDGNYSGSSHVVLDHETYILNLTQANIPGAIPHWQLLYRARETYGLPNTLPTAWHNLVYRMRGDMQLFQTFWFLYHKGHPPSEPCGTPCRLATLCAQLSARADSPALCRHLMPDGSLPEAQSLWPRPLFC
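qHTS format. ASM enzyme prepared from human placenta hydrolyses the fluorogenic substrate HMU-PC0 (9 uM final) over 60 min at 37 °C after a 10 min compound preincubation.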
gsp ag – qHTS for Agonist of gsp, the Etiologic Mutation Responsible for Fibrous Dysplasia/McCune-Albright Syndrome: qHTS. gsp mutant cells, cAMP HTRF, 30 min. Potency, µM (doses to about 76.9 µM), inactives show top-dose activation (cAMP increase), hits mostly activators. AID 624287, 2012. 0.13% of 340,000 active; active = well fitted activation curve with a large enough effect; inconclusive = small, poorly fitted or top-dose-only effect, or another doubt; inactive = no such curve, though single readings can be large or run the other way; cell line not stated here;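 note: phosphodiesterase inhibitor Ro 20-1724 added with compounds to block cAMP breakdown; nearly all actives have a fitted effect of over 60% in size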
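Cells in DMEM/10% FBS with G418 were pretreated with compounds in DMSO plus […] (300 uM stock) for 30 min at 37C. cAMP was measured by HTRF (cAMP-d2 plus anti-cAMP antibody-K) after 30 min at room temperature.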
gsp antag – qHTS for Antagonists of gsp, the Etiologic Mutation Responsible for Fibrous Dysplasia/McCune-Albright Syndrome: qHTS. gsp-mutant cells, cAMP HTRF, 30 min. Potency, µM (doses to about 76.9 µM), for inactives: top-dose activity change, negative = inhibition, most hits filed as inhibitors. 0.4% of 340,000 active. AID 624288, 2012; calls by dose curve; cell line not stated here;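 note: intracellular cAMP measured with PDE inhibitor Ro 20-1724 present during compound exposure; % is set by controls: 0 for no effect and ±100 for the full control effect; nearly all actives have a fitted effect of over 65% in size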
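HTRF cAMP read-out (cAMP-d2 plus anti-cAMP antibody-K in lysis buffer, 30 min RT). Before lysis, cells are exposed to compounds with […] for 30 min at 37C in DPBS containing Ca/Mg, BSA and Tween 20.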
Rango dissoc inh – qHTS Assay for Inhibitors of RanGTP induced Rango (Ran-regulated importin-beta cargo) - Importin beta complex dissociation; Snurportin-1 (Homo sapiens) + GTP-binding nuclear protein Ran (Homo sapiens) + Importin …; Biochemical FRET Rango-importin beta, RanGTP-induced dissociation; Potency, µM (doses to about 46.1 µM), for the others: at the top dose activity change, negative = inhibition; 0.071% of 340,000 active; note: % of control where 0% means no effect; nearly all actives have a fitted effect of over 45% in size
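Compounds sat 5 min at room temperature with 0.1 uM Rango biosensor plus 0.25 uM importin beta, then FRET pre-read. RanGTP-RCC1 (0.6 uM Ran, 2mM GTP, 0.2 uM RCC1) added for 45 min, and the CFP/YFP post-read measured blocked complex dissociation.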
* = called active by the depositor; i = inactive; ? = inconclusive; . = no result given; [ ] = remark or other dose. Compounds with a hit are over-represented: about 0.67% of the library has one in this group of screens. Unless noted, calls come from the whole dose curve. Potency is the fitted concentration of half-maximal effect.

SMILES | Rango complex inh | S-ASM inh | gsp ag | gsp antag | Rango dissoc inh
CCCc1cc(C(=O)Nc2ccc(C(=O)c3ccc(F)cc3)cc2)n(C)n1 | 0.2% | -2.2% | 21.1% | 35.5µM* | 9.1%
Cc1ccc(CNC(=O)CN(C(=O)C2(C)CC(=O)N=C3C=CC=CN32)c2cccc(C)c2C)cc1 (stereo not drawn) | 1.5% | 45.0% | 2.4%[15.4 µM] | 9.4% | -11.5%
C=CCn1c(C)nnc1SCC(=O)Nc1ccccc1C(=O)NC1CC1 | -0.9% | . | -25.3% | 21.4% | 12.7%
Cc1cc(S(=O)(=O)N2CCC(NC(=O)C34CC5CC(CC(C5)C3)C4)CC2)ccc1-n1cnnn1 | 0.6% | -2.4% | 30.8% | 8.9% | 2.9%
Cn1c(=O)n(C)c2cc([N+](=O)[O-])c(N3CCN(S(C)(=O)=O)CC3)cc21 | 0.4% | -1.3% | -0.6% | -2.6% | 1.4%
COc1ccc(S(=O)(=O)N2CCC(C(=O)NCCC(=O)NCc3ccccc3OC)CC2)cc1 | -4.8% | -2.0% | 0.8% | 31.6µM* | 9.9%
Cc1cc(C)n2c(SCC(=O)N(C)C3CCCCC3)nnc2n1 | 0.3% | -3.4% | -30.9% | 2.3% | 0.3%
Cc1cc(C)n2c(SCC(=O)Nc3cc(C)on3)nnc2n1 | -1.9% | -0.5% | 22.4µM* | 9.6% | -23.6%
O=C(N/N=C/c1sc(N2CCOCC2)nc1-c1ccccc1)c1ccccc1Cl | -0.2% | 181.3% | -16.1%[15.4 µM] | -7.8% | -8.3%
CCN(CC(=O)Nc1cccc(F)c1)Cc1nc2ccccc2c(=O)[nH]1 | 0.4% | 3.1% | ? | 31.6µM* | 4.9%
COc1cccc(N2CCN(C(=O)c3ccc(CS(=O)Cc4ccccc4Cl)o3)CC2)c1 (stereo not drawn) | 3.6% | 1.1% | -68.0% | -14.8% | -4.3%
COc1ccc(C2/C(=C(\O)c3ccc4c(c3)CC(C)O4)C(=O)C(=O)N2Cc2cccnc2)c(OC)c1 (stereo not drawn) | 3.7% | . | 17.1%[15.4 µM] | 5.3% | 14.6%
O=C(COC(=O)Cc1c(F)cccc1Cl)NNC(=O)c1ccccc1 | 3.6% | 1.2% | 16.8% | 0.7% | 0.9%
Cn1cccc1Cc1nnc(SCC(=O)Nc2ccc(F)cc2F)n1-c1ccc(F)cc1 | -1.8% | 2.8% | -34.8% | -3.3% | -10.1%
CCOC(=O)c1sc2nc(C)[nH]c(=S)c2c1C | ? | -1.4% | 12.6µM* | 3.0% | -9.4%
Cc1noc(C)c1S(=O)(=O)Nc1ccc2c(c1)C(=O)N([C@H](C)CO)C[C@H](C)[C@@H](CN(C)C(=O)CCCN(C)C)OCCCC[C@@H](C)O2 | . | . | -57.9% | . | .
Cc1ccc(NC(=O)COc2ccccc2C(N)=O)cc1S(=O)(=O)N1CCCCCC1 | -1.9% | -12.1% | ? | 35.5µM* | 5.0%
Cc1cc(C)c(NC(=O)COC(=O)c2cccc3c2C(=O)c2ccccc2C3=O)c(C)c1 | 4.3% | -21.2% | -57.4% | -5.7% | 18.7%
Brc1ccc(N/N=C(/N=Nc2nn[nH]n2)c2ccccc2)cc1 | -1.2% | 10.0% | -1.1% | 22.4µM* | 13.3%
COc1ccc(OCCOC(=O)CN2C(=O)NC3(CCCC3)C2=O)cc1 | -2.3% | . | 5.1% | 5.8% | -9.3%
COCCCn1c(=O)c2sccc2n(Cc2cc(C(=O)OC)ccc2OC)c1=O | -0.2% | 1.9% | 1.6% | -14.1% | 2.0%
O=C(N/N=C/c1sc(N2CCOCC2)nc1-c1ccccc1)c1ccccc1O | ? | 13.0% | 9.1% | 39.8µM* | ?
Cc1ccc(/C=C2\Sc3ccccc3C2=O)s1 | ? | ? | 24.0% | -16.7% | 2.91µM*
Cc1nc2ncnn2c(N2CCCC(C(=O)Nc3ccc4c(c3)CCC4)C2)c1C (stereo not drawn) | 3.1% | 0.1% | ? | 39.8µM* | 9.7%
